Assay results taken from PubChem BioAssay.
Calls of active or inactive are those of the source.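 The calls were made as follows, unless noted: active = compounds that lower viability of the colon cancer cells in the luminescence readout, with no numeric limit stated; inactive = the rest.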

Columns and labels:
[1] = stimulators of nuclear beta-catenin in C2C12, primary screen, imaging, WNT3A-conditioned medium, mouse C2C12, NPC library (AID 1117326; in the data active = nuclear beta-catenin stimulation mostly above about 4.2%, no sharp cut-off; inactive = mostly below about 10%); settings: stronger effect = higher value
[2] = stimulators of insulin release from INS-1E, primary screen, cell-based, 5 mM glucose, NPC library (AID 1117329;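 active = compound raises insulin release from rat beta cells at 5 mM glucose, no numeric limit stated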); settings: rat INS-1E insulin secretion, at 10 µM, stronger effect = higher value
[3] = growth inhibition of GSK3B-pretreated HCT116 cells – cell-based, CellTiter-Glo, 0.2 to 20 µM (AID 1117336;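 active = compounds lowering colon cancer cell viability after pretreatment blocking the GSK3B kinase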); settings: HCT116 viability after GSK3B inhibitor, at 20 µM, stronger effect = higher value
[4] = inhibition of endothelial tube formation, primary screen, imaging, VEGF stimulated, CD31 staining, tube area, NPC library (AID 1117340;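 active = compound that reduces growth-factor-driven endothelial tube area in a mixed cell culture, no cutoff stated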); settings: VEGF-stimulated ADSC/ECFC co-culture, at 10 µM, stronger effect = higher value
[5] = glucagon-like peptide 1 release enhancers, primary assay, NCI-H716 cell line, NPC library (AID 1117341;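 active = compound raises GLP1 secretion from the human gut endocrine cells, with no numeric limit stated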); settings: NCI-H716 cells, at 10 µM, stronger effect = higher value
[6] = HCT116 colon cancer cell growth inhibition, primary screen, CellTiter-Glo luminescence, NPC library (AID 1117342;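 active = compounds that lower survival of HCT116 colon cancer cells in the luminescence readout, no numeric limit stated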); settings: at 20 µM (top of the series)
[7] = CellTiter-Glo luminescent readout of SW480 viability loss, NPC library primary (AID 1117343); settings: CellTiter-Glo luminescence; at 20 µM (top of the series) unless noted
[8] = decreased DLD-1 cellular survival, CellTiter-Glo luminescent readout, NPC compound collection, primary HTS (AID 1117346;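 active = compounds that lower survival of DLD-1 colon cancer cells in the luminescence readout, no cutoff given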); settings: DLD-1 viability, CellTiter-Glo luminescence; at 20 µM (top of the series)
[9] = sensitizers of A549 cells to miR-34 induction, primary screen, imaging, A549 dox-inducible miR-34, nuclei and caspase counts (AID 1347080;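 active = compounds whose cell count with miR-34 switched on is under 0.7 times the count with it off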); settings: A549 miR-34 inducible, Hoechst nuclei count, 48 h
[10] = viability rescue of complex I mutant cybrids, primary screen, cell-based, galactose medium, ATP luminescence (AID 1645843;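 active = z-score of at least 1.8 in each of two replicates, scored against plate mean and spread of sample wells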;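 also: positive z means more ATP and so rescue of galactose-driven cybrid death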); settings: complex I mutant cybrid cells, 72 h, stronger effect = higher value
[11] = biological target: NAD(+) hydrolase SARM1 (Homo sapiens) (UniProt Q6SZW1); test: SARM1 TIR NADase inhibitors, cell lysate, NAD-Glo luminescence (AID 1508614;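 active = compound whose remaining NAD level is above about 45 nM, limit read from the data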;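 also: higher remaining NAD means stronger inhibition of SARM1 NADase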); settings: SAM-TIR HEK293T lysate NADase, at 1 µM, stronger effect = higher value
NAD(+) hydrolase SARM1 (Homo sapiens), sequence (Q6SZW1 whole entry, looked up): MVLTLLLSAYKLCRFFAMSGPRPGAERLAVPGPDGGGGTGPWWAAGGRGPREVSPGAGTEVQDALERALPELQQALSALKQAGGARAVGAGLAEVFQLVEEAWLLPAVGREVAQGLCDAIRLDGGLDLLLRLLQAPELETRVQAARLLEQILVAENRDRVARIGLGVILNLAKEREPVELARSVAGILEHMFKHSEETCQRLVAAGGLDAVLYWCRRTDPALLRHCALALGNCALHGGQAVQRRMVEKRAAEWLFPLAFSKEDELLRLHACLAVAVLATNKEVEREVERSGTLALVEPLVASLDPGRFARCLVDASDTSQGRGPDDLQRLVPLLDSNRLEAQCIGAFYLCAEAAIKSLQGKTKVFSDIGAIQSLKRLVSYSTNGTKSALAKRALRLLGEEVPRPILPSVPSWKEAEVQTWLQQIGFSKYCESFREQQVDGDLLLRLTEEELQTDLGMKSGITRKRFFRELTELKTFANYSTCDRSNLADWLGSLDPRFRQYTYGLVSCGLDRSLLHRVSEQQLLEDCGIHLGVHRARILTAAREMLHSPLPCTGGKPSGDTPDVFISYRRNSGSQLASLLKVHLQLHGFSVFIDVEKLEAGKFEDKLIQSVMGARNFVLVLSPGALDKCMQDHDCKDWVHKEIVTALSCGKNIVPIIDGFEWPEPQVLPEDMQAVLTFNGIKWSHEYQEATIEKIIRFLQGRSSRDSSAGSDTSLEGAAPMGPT

[12] = survival rescue of mitochondrial mutant cells in low glucose, primary screen, MELAS cybrids, Rieske KO mouse fibroblasts, CellTiter-Glo (AID 1508586;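 active = mean z-score across replicates of 1.96 or higher in either the MELAS or the Rieske mutant cell line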;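 also: z relative to plate mean and SD of compound and empty wells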)
[13] = biological target: Mitogen-activated protein kinase 7 (Homo sapiens) (UniProt Q13164); test: ERK5 transactivation activators in reporter cells, primary screen, cell-based, HTS (AID 1508626;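 active = luciferase signal above three times the same-plate solvent-only control wells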;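 also: luciferase driven by Gal4-ERK5 fusion binding five Gal4 sites before minimal TATA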); settings: HeLa Gal4-ERK5 transactivation, 18 h, at 5 µM, stronger effect = higher value
Mitogen-activated protein kinase 7 (Homo sapiens), sequence (Q13164 whole entry, looked up, the tested form may be a part): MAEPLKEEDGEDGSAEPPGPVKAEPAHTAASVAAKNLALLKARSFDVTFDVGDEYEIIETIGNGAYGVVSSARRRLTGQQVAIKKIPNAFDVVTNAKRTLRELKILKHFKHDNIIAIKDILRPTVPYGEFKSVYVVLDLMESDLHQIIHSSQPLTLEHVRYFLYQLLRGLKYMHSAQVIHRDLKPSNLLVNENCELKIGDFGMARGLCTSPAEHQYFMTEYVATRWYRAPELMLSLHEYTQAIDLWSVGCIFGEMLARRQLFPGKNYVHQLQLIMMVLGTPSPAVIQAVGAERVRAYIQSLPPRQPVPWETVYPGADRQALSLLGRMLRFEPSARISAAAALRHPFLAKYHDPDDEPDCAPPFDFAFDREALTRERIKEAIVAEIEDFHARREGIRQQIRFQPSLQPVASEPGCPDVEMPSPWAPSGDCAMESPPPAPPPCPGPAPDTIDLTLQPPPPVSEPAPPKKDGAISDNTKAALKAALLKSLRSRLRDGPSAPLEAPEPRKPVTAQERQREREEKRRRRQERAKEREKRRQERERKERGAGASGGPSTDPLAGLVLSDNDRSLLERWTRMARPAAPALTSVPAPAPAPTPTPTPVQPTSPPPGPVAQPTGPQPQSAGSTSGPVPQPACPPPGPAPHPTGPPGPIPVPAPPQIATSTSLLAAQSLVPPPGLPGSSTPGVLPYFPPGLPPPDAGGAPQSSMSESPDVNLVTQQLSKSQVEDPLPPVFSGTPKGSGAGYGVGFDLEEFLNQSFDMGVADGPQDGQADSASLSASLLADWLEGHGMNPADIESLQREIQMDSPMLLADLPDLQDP

[14] = liver-stage malaria parasite growth inhibition, primary screen, cell-based, HepG2, luciferase luminescence, HepG2 viability (AID 624349; in the data active = parasite load remaining mostly below about 12%, no sharp cut-off; inactive = mostly above about 10%;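 also: 100% = mean of DMSO negative control wells on the same plate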); settings: P. berghei liver stage in HepG2, luciferase luminescence, concentration not given here; parasite load remaining: stronger effect = lower value; viability: measured here: HepG2 viability without parasites
[15] = phospholipid biosynthesis inhibitors in animal cells, primary screen, cell-based, LOPAC library, screen 4 (AID 1347384; call rule not given here); settings: phospholipid biosynthesis inhibition screen, at 10 µM
[16] = hESC survival regulators, cell-based (AID 493140; call rule not given here;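 also: cells exposed to compounds for four days before counting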); settings: human embryonic stem cell survival screen; stronger effect = higher value
[17] = stronger effect = lower value, cell number ratio, induced over uninduced
[18] = measured here: relative caspase fold change +Dox/-Dox
[19] = measured here: total cells with miR-34 induction, stronger effect = lower value
[20] = measured here: total cells without miR-34 induction
[21] = MELAS cybrid survival, CellTiter-Glo 48 h, stronger effect = higher value
[22] = Rieske KO mouse fibroblast survival, CellTiter-Glo 72 h

CC1(C)CC1C(=O)NC(=CCCCCSCC(N)C(=O)O)C(=O)O (stereo unspecified)
-0.6%: nuclear beta-catenin stimulation ([1]; stimulation, at 2 µM)
1.99: fold change [9, 18]
10500: cell count [9, 20]
9810: cell count [9, 19]
inactive: nuclear beta-catenin stimulation ([1]; at 10 µM) -2.2% | insulin secretion stimulation [2] 2.2% | viability decrease [3] 15.4% | tube area decrease [4] 26.1% | GLP1 secretion stimulation [5] -4.3% | inhibition of viability [6] 37.8% | viability decrease (inhibition) [7] 28.9% | viability decrease (inhibition) [8] -4% | fold change [9, 17] 0.936 | z-score [10] 0.555

CCC(=O)c1ccc(O)cc1
inactive: nuclear beta-catenin stimulation ([1]; at 10 µM) 2.6% | insulin secretion stimulation [2] 0.1% | viability decrease [3] 8.05% | tube area decrease [4] 5.9% | GLP1 secretion stimulation [5] -2.3% | inhibition of viability [6] 16.7% | viability decrease (inhibition) [8] 25.2% | fold change [9, 17] 0.903 | remaining NAD [11] 10 nM
0.966: fold change [9, 18]
7980: cell count [9, 19]
active: viability decrease (inhibition) [7] 60.1%
8840: cell count [9, 20]
-0.5%: nuclear beta-catenin stimulation ([1]; stimulation, at 2 µM)

NC(=O)N[C@@H](CCC(=O)O)C(=O)O
-1%: nuclear beta-catenin stimulation ([1]; stimulation, at 2 µM)
inactive: nuclear beta-catenin stimulation ([1]; at 10 µM) -0.1% | insulin secretion stimulation [2] 0.3% | viability decrease [3] 11.1% | tube area decrease [4] -22.3% | GLP1 secretion stimulation [5] -2.5% | inhibition of viability [6] 4.1% | viability decrease (inhibition) [7] -6.5% | viability decrease (inhibition) [8] 1% | remaining NAD [11] 10 nM

CCCCC(CC)COC(=O)c1ccccc1O (stereo unspecified)
active: viability decrease (inhibition) [7] 50.1%
inactive: nuclear beta-catenin stimulation ([1]; at 10 µM) -0.1% | insulin secretion stimulation [2] -2% | viability decrease [3] 9.8% | tube area decrease [4] -7.3% | GLP1 secretion stimulation [5] 1.9% | inhibition of viability [6] 2.2% | viability decrease (inhibition) [8] 14.3% | remaining NAD [11] 10 nM
-0.3%: nuclear beta-catenin stimulation ([1]; stimulation, at 2 µM)

NC(=O)C(c1ccccc1)(c1ccccc1)[C@@H]1CCN(CCc2ccc3c(c2)CCO3)C1
-1.37: z-score [12, 22]
1.7%: nuclear beta-catenin stimulation ([1]; stimulation, at 2 µM)
inactive: nuclear beta-catenin stimulation ([1]; at 10 µM) 0.1% | insulin secretion stimulation [2] 16% | viability decrease [3] -129% | tube area decrease [4] 25.4% | GLP1 secretion stimulation [5] 0.9% | inhibition of viability [6] 35.1% | viability decrease (inhibition) [7] 22.8% | viability decrease (inhibition) [8] 12.4% | z-score [12, 21] -1.84 | remaining NAD [11] 10 nM | luciferase signal [13] 108 AU

CCOc1ccccc1C(N)=O
inactive: nuclear beta-catenin stimulation ([1]; at 10 µM) 0.9% | insulin secretion stimulation [2] -1.8% | viability decrease [3] -5.85% | tube area decrease [4] -6.8% | GLP1 secretion stimulation [5] 1.9% | inhibition of viability [6] 22.9% | viability decrease (inhibition) [7] 31.4% | viability decrease (inhibition) [8] -1.45% | remaining NAD [11] 10 nM
1.6%: nuclear beta-catenin stimulation ([1]; stimulation, at 2 µM)

Cc1cc(CC(C)CC(C)(C)C)n(O)c(=O)c1 (stereo unspecified)
50.6%: nuclear beta-catenin stimulation ([1]; stimulation, at 2 µM)
active: nuclear beta-catenin stimulation ([1]; at 10 µM) 43.5% | viability decrease [3] 94.2% | tube area decrease [4] 107% | inhibition of viability [6] 67.2% | viability decrease (inhibition) [7] 95.7% | viability decrease (inhibition) [8] 91.5%
inactive: insulin secretion stimulation [2] 2.2% | GLP1 secretion stimulation [5] -0.7% | remaining NAD [11] 10 nM

O=P(O)(O)C(Cl)(Cl)P(=O)(O)O
100%: viability [14]
0.9%: nuclear beta-catenin stimulation ([1]; stimulation, at 2 µM)
-0.285: z-score [12, 22]
inactive: parasite load remaining [14] 33.9% | nuclear beta-catenin stimulation ([1]; at 10 µM) 1% | insulin secretion stimulation [2] 5.1% | viability decrease [3] -1.2% | tube area decrease [4] 26.4% | GLP1 secretion stimulation [5] -4.3% | inhibition of viability [6] 11.1% | viability decrease (inhibition) [7] 26.6% | viability decrease (inhibition) [8] -2.9% | outcome [15] | z-score [12, 21] 0.218

CCC1C(=O)OCC1Cc1cncn1C (stereo unspecified)
20%: nuclear beta-catenin stimulation ([1]; stimulation, at 2 µM)
active: tube area decrease [4] -1.1%
inactive: nuclear beta-catenin stimulation ([1]; at 10 µM) 0.7% | insulin secretion stimulation [2] 3.7% | viability decrease [3] 2.7% | GLP1 secretion stimulation [5] 1.2% | inhibition of viability [6] 8.9% | viability decrease (inhibition) [7] -14.8% | viability decrease (inhibition) [8] -20.6% | outcome [15]

O=C(OCCOCCO)c1ccccc1Nc1cccc(C(F)(F)F)c1
0.111: z-score [12, 22]
inactive: survival [16] 2.08 | nuclear beta-catenin stimulation ([1]; at 10 µM) -1.7% | insulin secretion stimulation [2] 0.3% | tube area decrease [4] 13.5% | GLP1 secretion stimulation [5] -1.6% | viability decrease (inhibition) [8] 45.7% | z-score [12, 21] 0.681
-0.5%: nuclear beta-catenin stimulation ([1]; stimulation, at 2 µM)
active: viability decrease [3] 79.4% | inhibition of viability [6] 81.8% | viability decrease (inhibition) [7] 54.2%

COc1ccc(-n2nc(CCC(=O)N(C)O)cc2-c2ccc(Cl)cc2)cc1
0.2%: nuclear beta-catenin stimulation ([1]; stimulation, at 2 µM)
inactive: nuclear beta-catenin stimulation ([1]; at 10 µM) 0.6% | insulin secretion stimulation [2] 2.7% | tube area decrease [4] 19.2% | GLP1 secretion stimulation [5] 9.1% | remaining NAD [11] 10 nM
active: viability decrease [3] 91.8% | inhibition of viability [6] 94.4% | viability decrease (inhibition) [7] 130% | viability decrease (inhibition) [8] 102%

Cc1cccn2c(=O)c(-c3nnn[nH]3)cnc12
inactive: nuclear beta-catenin stimulation ([1]; at 10 µM) 3% | insulin secretion stimulation [2] -1.3% | viability decrease [3] 2.1% | tube area decrease [4] -6.7% | GLP1 secretion stimulation [5] 3.6% | inhibition of viability [6] 13.5% | viability decrease (inhibition) [7] 8.4% | viability decrease (inhibition) [8] -1.9% | z-score [12, 21] 0.721
1.7%: nuclear beta-catenin stimulation ([1]; stimulation, at 2 µM)
-0.0743: z-score [12, 22]

CCN(CC)C(=O)Nc1ccc(OCC(O)CNC(C)(C)C)c(C(C)=O)c1 (stereo unspecified)
inactive: nuclear beta-catenin stimulation ([1]; at 10 µM) -1.9% | insulin secretion stimulation [2] 9.4% | viability decrease [3] 0.3% | tube area decrease [4] -7.8% | GLP1 secretion stimulation [5] -4.8% | inhibition of viability [6] 12% | viability decrease (inhibition) [7] 4.9% | viability decrease (inhibition) [8] -3.6% | z-score [12, 21] 1.68
0.098: z-score [12, 22]
-0.3%: nuclear beta-catenin stimulation ([1]; stimulation, at 2 µM)

O=C1OC2(c3ccccc31)c1cc(I)c(O)c(I)c1Oc1c2cc(I)c(O)c1I
active: GLP1 secretion stimulation [5] 24.3%
1.9%: nuclear beta-catenin stimulation ([1]; stimulation, at 2 µM)
inactive: nuclear beta-catenin stimulation ([1]; at 10 µM) 1.2% | insulin secretion stimulation [2] 1.6% | viability decrease [3] -45.8% | tube area decrease [4] 12% | inhibition of viability [6] -2.6% | viability decrease (inhibition) [7] 24.4% | viability decrease (inhibition) [8] -14.4% | remaining NAD [11] 10 nM

CCCCC(O)c1ccccc1 (stereo unspecified)
-0.8%: nuclear beta-catenin stimulation ([1]; stimulation, at 2 µM)
0.0374: z-score [12, 22]
inactive: nuclear beta-catenin stimulation ([1]; at 10 µM) -0.9% | insulin secretion stimulation [2] -0.1% | viability decrease [3] -9.5% | tube area decrease [4] -9.9% | GLP1 secretion stimulation [5] -3.9% | inhibition of viability [6] 5.3% | viability decrease (inhibition) [7] -5.1% | viability decrease (inhibition) [8] -6% | z-score [12, 21] 0.247 | remaining NAD [11] 10 nM
